According to PubChem BioAssay (NCI):
Compounds without any hit were thinned out: in the full panel of roughly 79,000, 15% have a hit. No stated cut-off is given here; in the data, active means growth inhibition above about 70%; inactive means the rest.

How the values were obtained:
[1] = NCI Yeast Anticancer Drug Screen. Data for the rad50 strain (AID 155);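 further: 0% = growth of vehicle-only cultures of the same strain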; settings: S. cerevisiae rad50 strain growth inhibition, active compounds read high; at 50.0 µM unless noted
How it was run: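 Yeast carrying a defined DNA repair defect were exposed to test compounds, and growth was compared with vehicle-treated controls to give percent inhibition.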

[2] = NCI Yeast Anticancer Drug Screen. Data for the mec2-1 strain (AID 157); settings: S. cerevisiae mec2-1 strain, active compounds read high; at 50.0 µM unless noted
How it was run: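 Test agents were screened against the mec2-1 yeast strain, with defined DNA repair or cell cycle alteration. Growth was scored as inhibition against vehicle-only controls.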

[3] = NCI Yeast Anticancer Drug Screen. Data for the sgs1 mgt1 strain (AID 161);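 further: 0% = growth of cultures given vehicle only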; settings: S. cerevisiae sgs1 mgt1 strain, active compounds read high; at 50.0 µM unless noted
How it was run: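 Read-out: growth inhibition vs vehicle controls. Cells: mutant yeast strain deficient in DNA damage repair.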

[4] = NCI Yeast Anticancer Drug Screen. Data for the cln2 rad14 strain (AID 165);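 further: 0% = growth equal to vehicle treated cultures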; settings: S. cerevisiae cln2 rad14 strain, active compounds read high; at 50.0 µM unless noted
How it was run: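 Growth of compound-exposed yeast (cln2 rad14 genotype) measured and expressed as inhibition relative to vehicle.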

[5] = NCI Yeast Anticancer Drug Screen. Data for the bub3 strain (AID 167); settings: S. cerevisiae bub3 mutant strain, active compounds read high; at 50.0 µM unless noted
How it was run: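 Compounds were applied to a genetically altered yeast strain carrying a cell-cycle control defect. Growth inhibition was scored against vehicle-treated controls.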

[6] = NCI Yeast Anticancer Drug Screen. Data for the mlh1 rad18 strain (AID 175); settings: S. cerevisiae mlh1 rad18 strain growth inhibition, active compounds read high; at 50.0 µM unless noted
How it was run: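 In this whole-cell yeast screen, a strain with altered DNA damage repair is challenged with compound, and its growth is measured against matched vehicle-treated controls.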

Measured: growth inhibition

O=C(CCC/C(CC(=O)c1ccc(Br)cc1)=N\O)Nc1ccccc1
inactive: [1] 52.9% | [2] 25.8% | [3] 17.8% | [4] 19.6% | [5] 28.7% | [6] 25.7%

CCCCCCCCCCCC(O)C(C)(C)C (centres undefined)
inactive: [1] 23.7% | [2] 10.1% | [3] -12.6% | [4] -39.2% | [5] 11.9% | [6] 10.3%

Cc1onc(-c2ccccc2)c1C(C)(O)c1ccccc1 (centres undefined)
inactive: [1] 12.8% | [2] 11.2% | [3] 16.6% | [4] -17.9% | [5] 18.2% | [6] 5.7%

O=C(NC(NC(=O)c1ccccc1)c1ccccc1)c1ccccc1
inactive: [1] 2.1% | [2] -9.2% | [3] 1.25% | [4] -55.2% | [5] 8.55% | [6] -0.9%
